Source: article PMC11006913

Experiments:
Test in all cases: PBM; 200 nM protein, PBS
Details in all cases: dsDNA, one strand shown
[1] = target: HESX1 (Homo sapiens, UniProt Q9UBX0 95-180, R165K)
[2] = target: ALX4 (Homo sapiens, UniProt Q9H161 200-286)
[3] = target: PRRX1 (Homo sapiens, UniProt P54821 80-166, F113S)
[4] = target: ALX4 (Homo sapiens, UniProt Q9H161 200-286, Q225E)
[5] = target: HESX1 (Homo sapiens, UniProt Q9UBX0 95-180)
[6] = target: MSX2 (Homo sapiens, UniProt P35548 130-214, R199I)
[7] = target: ALX1 (Homo sapiens, UniProt Q15699 118-204, L144V)
[8] = target: ALX1 (Homo sapiens, UniProt Q15699 118-204, L144R)
[9] = target: PROP1 (Homo sapiens, UniProt O75360 56-141)
[10] = target: HESX1 (Homo sapiens, UniProt Q9UBX0 95-180, R109Q)
[11] = target: PROP1 (Homo sapiens, UniProt O75360 56-141, R99H)
[12] = target: ALX3 (Homo sapiens, UniProt O95076 139-225, L168Q)
[13] = target: HESX1 (Homo sapiens, UniProt Q9UBX0 95-180, P111T)
[14] = target: PROP1 (Homo sapiens, UniProt O75360 56-141, F88S)
[15] = target: MSX2 (Homo sapiens, UniProt P35548 130-214, F161Y)
[16] = target: HESX1 (Homo sapiens, UniProt Q9UBX0 95-180, F115L)
[17] = target: ALX1 (Homo sapiens, UniProt Q15699 118-204)
[18] = target: PRRX1 (Homo sapiens, UniProt P54821 80-166)
Chain of PRRX1 (Homo sapiens, UniProt P54821 80-166) (P54821 80-166): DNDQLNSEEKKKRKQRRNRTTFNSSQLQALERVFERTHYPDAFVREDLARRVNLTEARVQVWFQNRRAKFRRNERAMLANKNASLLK

Chain of PROP1 (Homo sapiens, UniProt O75360 56-141, R99H) (O75360 56-141 R99H): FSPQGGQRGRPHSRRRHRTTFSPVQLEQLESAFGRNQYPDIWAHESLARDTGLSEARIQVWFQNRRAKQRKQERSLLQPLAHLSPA
Chain of HESX1 (Homo sapiens, UniProt Q9UBX0 95-180, F115L) (Q9UBX0 95-180 F115L): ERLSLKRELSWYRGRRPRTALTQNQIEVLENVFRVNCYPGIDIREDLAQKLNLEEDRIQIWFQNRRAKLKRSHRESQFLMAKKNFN
Chain of HESX1 (Homo sapiens, UniProt Q9UBX0 95-180, R165K) (Q9UBX0 95-180 R165K): as the sequence (Q9UBX0 95-180 F115L) above, with L21F, R71K counted along it
Chain of HESX1 (Homo sapiens, UniProt Q9UBX0 95-180, P111T) (Q9UBX0 95-180 P111T): as the sequence (Q9UBX0 95-180 F115L) above, with P17T, L21F counted along it
Chain of HESX1 (Homo sapiens, UniProt Q9UBX0 95-180, R109Q) (Q9UBX0 95-180 R109Q): as the sequence (Q9UBX0 95-180 F115L) above, with R15Q, L21F counted along it
Chain of PRRX1 (Homo sapiens, UniProt P54821 80-166, F113S) (P54821 80-166 F113S): as the sequence (P54821 80-166) above, with F34S counted along it
Chain of HESX1 (Homo sapiens, UniProt Q9UBX0 95-180) (Q9UBX0 95-180): as the sequence (Q9UBX0 95-180 F115L) above, with L21F counted along it
Chain of ALX3 (O95076 139-225 L168Q): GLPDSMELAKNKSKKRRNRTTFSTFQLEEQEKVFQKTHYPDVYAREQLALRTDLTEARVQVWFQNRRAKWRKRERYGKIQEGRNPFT
Chain of ALX1 (Homo sapiens, UniProt Q15699 118-204, L144V) (Q15699 118-204 L144V): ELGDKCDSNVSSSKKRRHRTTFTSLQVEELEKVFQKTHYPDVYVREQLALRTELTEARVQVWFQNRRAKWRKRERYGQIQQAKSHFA
Chain of ALX1 (Homo sapiens, UniProt Q15699 118-204, L144R) (Q15699 118-204 L144R): as the sequence (Q15699 118-204 L144V) above, with V27R counted along it
Chain of PROP1 (Homo sapiens, UniProt O75360 56-141, F88S) (O75360 56-141 F88S): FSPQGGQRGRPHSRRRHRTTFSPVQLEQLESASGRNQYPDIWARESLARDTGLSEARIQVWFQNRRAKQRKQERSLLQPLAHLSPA
Chain of PROP1 (Homo sapiens, UniProt O75360 56-141) (O75360 56-141): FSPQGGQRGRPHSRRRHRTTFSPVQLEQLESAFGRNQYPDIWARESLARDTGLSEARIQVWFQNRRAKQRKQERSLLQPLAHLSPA
Chain of MSX2 (Homo sapiens, UniProt P35548 130-214, R199I) (P35548 130-214 R199I): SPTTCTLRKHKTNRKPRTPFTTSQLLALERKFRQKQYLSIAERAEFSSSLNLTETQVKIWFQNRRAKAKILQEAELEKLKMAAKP
Chain of ALX1 (Homo sapiens, UniProt Q15699 118-204) (Q15699 118-204): as the sequence (Q15699 118-204 L144V) above, with V27L counted along it
Chain of MSX2 (Homo sapiens, UniProt P35548 130-214, F161Y) (P35548 130-214 F161Y): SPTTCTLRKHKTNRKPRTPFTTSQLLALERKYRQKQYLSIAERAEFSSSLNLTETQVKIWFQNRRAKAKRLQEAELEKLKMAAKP
Chain of ALX4 (Homo sapiens, UniProt Q9H161 200-286) (Q9H161 200-286): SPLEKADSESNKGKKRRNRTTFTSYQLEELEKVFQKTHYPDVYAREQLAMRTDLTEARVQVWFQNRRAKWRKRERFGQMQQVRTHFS
Chain of ALX4 (Homo sapiens, UniProt Q9H161 200-286, Q225E) (Q9H161 200-286 Q225E): as the sequence (Q9H161 200-286) above, with Q26E counted along it

Sequence: AATTATTA
- binding signal [1]: 11.5 upbm affinity estimate (log intensity, higher = more binding, comparable within an allelic series)
- binding signal [2]: 13.5 upbm affinity estimate (log intensity, higher = more binding, comparable within an allelic series)
- binding signal [3]: 11.3 upbm affinity estimate (log intensity, higher = more binding, comparable within an allelic series)
- binding signal [4]: 12.8 upbm affinity estimate (log intensity, higher = more binding, comparable within an allelic series)
- binding signal [5]: 11.7 upbm affinity estimate (log intensity, higher = more binding, comparable within an allelic series)
- binding signal [6]: 12.3 upbm affinity estimate (log intensity, higher = more binding, comparable within an allelic series)
- binding signal [7]: 11.4 upbm affinity estimate (log intensity, higher = more binding, comparable within an allelic series)
- binding signal [8]: 11.2 upbm affinity estimate (log intensity, higher = more binding, comparable within an allelic series)
- binding signal [9]: 11 upbm affinity estimate (log intensity, higher = more binding, comparable within an allelic series)
- binding signal [10]: 8.87 upbm affinity estimate (log intensity, higher = more binding, comparable within an allelic series)
- binding signal [11]: 10.8 upbm affinity estimate (log intensity, higher = more binding, comparable within an allelic series)
- binding signal [12]: 10.4 upbm affinity estimate (log intensity, higher = more binding, comparable within an allelic series)
- binding signal [13]: 10.3 upbm affinity estimate (log intensity, higher = more binding, comparable within an allelic series)
- binding signal [14]: 7.79 upbm affinity estimate (log intensity, higher = more binding, comparable within an allelic series)
- binding signal [15]: 13.1 upbm affinity estimate (log intensity, higher = more binding, comparable within an allelic series)
- binding signal [16]: 8 upbm affinity estimate (log intensity, higher = more binding, comparable within an allelic series)
- binding signal [17]: 12 upbm affinity estimate (log intensity, higher = more binding, comparable within an allelic series)
- binding signal [18]: 13.4 upbm affinity estimate (log intensity, higher = more binding, comparable within an allelic series)

Sequence: GCCGTCGC
- binding signal [1]: 6.39 upbm affinity estimate (log intensity, higher = more binding, comparable within an allelic series)
- binding signal [3]: 9.29 upbm affinity estimate (log intensity, higher = more binding, comparable within an allelic series)
- binding signal [5]: 6.51 upbm affinity estimate (log intensity, higher = more binding, comparable within an allelic series)
- binding signal [10]: 6.58 upbm affinity estimate (log intensity, higher = more binding, comparable within an allelic series)
- binding signal [13]: 6.45 upbm affinity estimate (log intensity, higher = more binding, comparable within an allelic series)
- binding signal [16]: 6.53 upbm affinity estimate (log intensity, higher = more binding, comparable within an allelic series)
- binding signal [18]: 9.58 upbm affinity estimate (log intensity, higher = more binding, comparable within an allelic series)

Sequence: ACAATTAT
- binding signal [1]: 11.8 upbm affinity estimate (log intensity, higher = more binding, comparable within an allelic series)
- binding signal [3]: 11.2 upbm affinity estimate (log intensity, higher = more binding, comparable within an allelic series)
- binding signal [5]: 12.1 upbm affinity estimate (log intensity, higher = more binding, comparable within an allelic series)
- binding signal [6]: 12.6 upbm affinity estimate (log intensity, higher = more binding, comparable within an allelic series)
- binding signal [10]: 8.44 upbm affinity estimate (log intensity, higher = more binding, comparable within an allelic series)
- binding signal [11]: 10.8 upbm affinity estimate (log intensity, higher = more binding, comparable within an allelic series)
- binding signal [12]: 10.2 upbm affinity estimate (log intensity, higher = more binding, comparable within an allelic series)
- binding signal [13]: 10.3 upbm affinity estimate (log intensity, higher = more binding, comparable within an allelic series)
- binding signal [15]: 13.4 upbm affinity estimate (log intensity, higher = more binding, comparable within an allelic series)
- binding signal [16]: 7.61 upbm affinity estimate (log intensity, higher = more binding, comparable within an allelic series)
- binding signal [18]: 13.2 upbm affinity estimate (log intensity, higher = more binding, comparable within an allelic series)

Sequence: ACCGTCCG
- binding signal [1]: 6.56 upbm affinity estimate (log intensity, higher = more binding, comparable within an allelic series)
- binding signal [5]: 6.57 upbm affinity estimate (log intensity, higher = more binding, comparable within an allelic series)
- binding signal [10]: 6.49 upbm affinity estimate (log intensity, higher = more binding, comparable within an allelic series)
- binding signal [13]: 6.5 upbm affinity estimate (log intensity, higher = more binding, comparable within an allelic series)
- binding signal [16]: 6.47 upbm affinity estimate (log intensity, higher = more binding, comparable within an allelic series)

Sequence: CCCCCAGC
- binding signal [1]: 6.28 upbm affinity estimate (log intensity, higher = more binding, comparable within an allelic series)
- binding signal [5]: 6.22 upbm affinity estimate (log intensity, higher = more binding, comparable within an allelic series)
- binding signal [10]: 6.3 upbm affinity estimate (log intensity, higher = more binding, comparable within an allelic series)
- binding signal [13]: 6.31 upbm affinity estimate (log intensity, higher = more binding, comparable within an allelic series)
- binding signal [16]: 6.46 upbm affinity estimate (log intensity, higher = more binding, comparable within an allelic series)

Sequence: AAGCTGGC
- binding signal [1]: 6.31 upbm affinity estimate (log intensity, higher = more binding, comparable within an allelic series)
- binding signal [5]: 6.21 upbm affinity estimate (log intensity, higher = more binding, comparable within an allelic series)
- binding signal [10]: 6.45 upbm affinity estimate (log intensity, higher = more binding, comparable within an allelic series)
- binding signal [13]: 6.39 upbm affinity estimate (log intensity, higher = more binding, comparable within an allelic series)
- binding signal [16]: 6.51 upbm affinity estimate (log intensity, higher = more binding, comparable within an allelic series)

Sequence: GCGAGCGC
- binding signal [1]: 6.46 upbm affinity estimate (log intensity, higher = more binding, comparable within an allelic series)
- binding signal [5]: 6.44 upbm affinity estimate (log intensity, higher = more binding, comparable within an allelic series)
- binding signal [9]: 6.62 upbm affinity estimate (log intensity, higher = more binding, comparable within an allelic series)
- binding signal [10]: 6.48 upbm affinity estimate (log intensity, higher = more binding, comparable within an allelic series)
- binding signal [11]: 6.66 upbm affinity estimate (log intensity, higher = more binding, comparable within an allelic series)
- binding signal [13]: 6.41 upbm affinity estimate (log intensity, higher = more binding, comparable within an allelic series)
- binding signal [14]: 6.75 upbm affinity estimate (log intensity, higher = more binding, comparable within an allelic series)
- binding signal [16]: 6.54 upbm affinity estimate (log intensity, higher = more binding, comparable within an allelic series)

Sequence: GCCAGCCC
- binding signal [1]: 6.58 upbm affinity estimate (log intensity, higher = more binding, comparable within an allelic series)
- binding signal [5]: 6.38 upbm affinity estimate (log intensity, higher = more binding, comparable within an allelic series)
- binding signal [7]: 6.53 upbm affinity estimate (log intensity, higher = more binding, comparable within an allelic series)
- binding signal [8]: 6.62 upbm affinity estimate (log intensity, higher = more binding, comparable within an allelic series)
- binding signal [10]: 6.42 upbm affinity estimate (log intensity, higher = more binding, comparable within an allelic series)
- binding signal [13]: 6.51 upbm affinity estimate (log intensity, higher = more binding, comparable within an allelic series)
- binding signal [16]: 6.51 upbm affinity estimate (log intensity, higher = more binding, comparable within an allelic series)
- binding signal [17]: 6.43 upbm affinity estimate (log intensity, higher = more binding, comparable within an allelic series)
